Screening results from PubChem BioAssay.
The full list was thinned out, with hits kept by preference.
STK33 inh: blocks human STK33 kinase activity. Q9BYT3. ADP-Glo luminescence, MBP substrate. inhibition, % at 12.5 µM. 27,000 compounds, 0.44% hits; in the data active = inhibition above about 20%
p53 PUMA act: re-activators of the mutant p53 pathway; SW480 PUMA-promoter luciferase, p53 mutant reactivation; activation, % at 9.98 µM; 28,000 compounds, 1.5% hits; in the data active = activation above about 52%
MITF inh: MITF inhibition. TRPM1 promoter luciferase, luminescence, 24 h. inhibition, % (no concentration beside the values). 37,000 compounds, 0.28% hits; in the data active = inhibition above about 85%;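 note: human melanocyte line stably carrying TRPM1 promoter luciferase reporter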
NOMO-1 viab: STK33 inhibitor candidate reducing NOMO-1 cell viability. inhibition, % (concentration not given with the values). AID 2330. NOMO-1 AML viability, CellTiter-Glo luminescence, 72 h. 37,000 compounds, 7.5% hits; in the data active = inhibition above about 80%
Numbers without * were called inactive; ? = inconclusive; nt = not tested or not shown.

SMILES | STK33 inh | p53 PUMA act | MITF inh | NOMO-1 viab
Brc1cccc(CN2CCN(Cc3cccc(Br)c3)CC2)c1 | nt | 12.5 | nt | nt
CC(/C=C/[C@@]1(C)[C@H](C)CCC(=O)[C@@H]1C)=C\Cc1c(O)c(Cl)c(C)c(C=O)c1O | -1.7 | nt | 74.8 | 111.8*
CC(C)(O)/C=C/C(=O)[C@](C)(O)C1[C@H](O)C[C@@]2(C)[C@@H]3CC=C4C(CC(=O)C(=O)C4(C)C)[C@]3(C)C(=O)C[C@@]12C (some centres not stated) | nt | -60.2 | nt | nt
O=c1c2ccccc2nc(CSc2ncnc3ccccc23)n1-c1ccccc1F | 6.1 | -3.5 | 70.7 | ?
O=C(CC[N+](=O)[O-])OC[C@H]1O[C@@H](O)[C@H](OC(=O)CC[N+](=O)[O-])[C@@H](OC(=O)CC[N+](=O)[O-])[C@@H]1OC(=O)CC[N+](=O)[O-] | 1.6 | nt | 8.7 | 106.0*
C[C@@H]1O[C@@H](O[C@@H]2C=C3CC[C@@H]4C(CC[C@]5(C)[C@@H](c6ccc(=O)oc6)CC[C@]45O)[C@@]3(C)CC2)[C@H](O)[C@H](O)[C@H]1O (some centres not stated) | -3.4 | -92.5 | 20.0 | 107.7*
CC1=CC2OC3[C@H](O)C[C@@](C)([C@]34CO4)[C@@]2(CO)[C@H](O)C1=O (some centres not stated) | -4.2 | nt | 71.8 | 123.5*
N#CC(C#N)=Cc1ccc(O)cc1 | 7.2 | nt | -3.0 | 86.7*
CCCCC/C=C/C/C=C/C/C=C/C/C=C/CCCC(=O)Nc1ccc(O)cc1 | nt | -20.5 | nt | nt
O=C1NC(=O)C(=Cc2cn(Cc3ccccc3)c3ccccc23)C(=O)N1 | nt | nt | -1.5 | 125.6*
C=CC1C[N+]2([O-])CCC1CC2C(O)c1ccnc2ccccc12 (configuration not stated) | 0.0 | 8.7 | nt | nt
C/C1=C/[C@@H](C)C/C=C/[C@H]2[C@@H]3O[C@]3(C)[C@@H](C)[C@H]3[C@H](Cc4c[nH]c5ccccc45)NC(=O)[C@]32C(=O)/C=C\C(=O)[C@@H]1O | 4.9 | -93.1 | nt | nt
C[C@@H]1O[C@@H](O[C@@H]2C=C3CCC4C(CC[C@]5(C)[C@@H](c6ccc(=O)oc6)CC[C@]45O)[C@@]3(C)CC2)[C@H](O)[C@H](O)[C@H]1O (some centres not stated) | -1.4 | -79.2 | 41.6 | 119.7*
CN[C@@H]1C[C@@]2(C)O[C@@H]([C@@H]1OC)n1c3ccccc3c3c4c(c5c6ccccc6n2c5c31)C(=O)NC4 | 130.7* | nt | 100.8* | 113.8*
CN(CC(=O)Nc1ccc(Cl)cc1C(=O)c1ccccc1)S(=O)(=O)c1ccc(Cl)cc1 | -0.3 | -16.3 | 10.7 | 18.0
C[CH2][Hg][S]c1ccccc1C(=O)O | 2.7 | nt | 105.0* | 110.8*
CC(C)[C@H]1C(=O)O[C@H](C(C)C)C(=O)N(C)[C@@H](C(C)C)C(=O)O[C@H](C(C)C)C(=O)N(C)[C@@H](C(C)C)C(=O)O[C@H](C(C)C)C(=O)N1C | -2.6 | -86.1 | 75.4 | 118.9*
CC1(C)C(C(=O)Nc2nccs2)C1(C)C | 0.7 | nt | -2.8 | 11.4
C/C=C\C(=O)O[C@@H]1C[C@H]2O[C@@H]3C=C(C)C(=O)C[C@]3(C)[C@]1(C)[C@]21CO1 | 1.2 | nt | 91.9* | 122.1*
COc1cc2c(c(OC)c1OC)-c1cc3c(cc1[C@H](OC(C)=O)[C@H]1COC(=O)[C@@H]1C2)OCO3 | -3.4 | nt | 26.2 | 106.5*
C=CC1CN2CCC3(C(=O)Nc4ccccc43)C2CC1/C(=C/OC)C(=O)OC (configuration not stated) | 0.8 | 6.8 | 5.0 | 30.3
CCc1ccc(NC2=NCCS2)cc1 | nt | 61.2* | nt | nt
CO[C@H]1[C@H](O)[C@H](O[C@H]2CC[C@]3(C)C4CC[C@]5(C)C(C6=CC(=O)OC6)CC[C@]5(O)C4CC[C@@H]3C2)O[C@@H](C)[C@@H]1O (some centres not stated) | -3.4 | 7.0 | 21.3 | 110.4*
C[C@]12CC[C@H](O)C[C@H]1CCC1C2CC[C@]2(C)[C@@H](C3=CC(=O)OC3)[C@@H](O)C[C@]12O (some centres not stated) | 1.0 | nt | -9.0 | 97.3*
COc1ccccc1OCCCn1cc(C(=O)c2ccccc2)c2ccccc21 | 2.5 | 2.1 | 9.0 | -0.1
SMILES | STK33 inh | p53 PUMA act | MITF inh | NOMO-1 viab
NC1=C(C(=O)OCc2ccccc2)C2(C(=O)Nc3ccc(Br)cc32)C2=C(O1)C(=O)CCC2 (configuration not stated) | nt | nt | 9.9 | 45.0
Oc1ccc2c3c1OC1c4[nH]c5c(c4CC4(O)C(C2)N(CC2CC2)CCC314)CC1(O)C2Cc3ccc(O)c4c3C1(CCN2CC1CC1)C5O4 (configuration not stated) | nt | -1.0 | nt | nt
C[C@@H]1CC([C@H](O)CC2CC(=O)NC(=O)C2)C(=O)[C@@H](C)C1 (some centres not stated) | -0.2 | -79.6 | 55.4 | 140.7*
CCCCC/C=C\C/C=C\C/C=C\C/C=C\CCCC(=O)NCc1ccc(O)c(OC)c1 | -6.9 | -5.2 | 7.5 | 117.1*
CC(C)N(C(=O)SCC(Cl)=C(Cl)Cl)C(C)C | -3.3 | nt | 7.2 | 10.4
O=C(c1ccco1)c1cn(CCCOc2ccccc2)c2ccccc12 | 8.6 | -7.0 | -0.1 | 31.1
